Results published in PubChem BioAssay (Tox21).
Unmarked numbers belong to inactive results. Inconclusive results are not listed. Entries that show only a call come without a potency. The source made the active and inactive calls. Unless noted, calls follow the shape of the full dose curve.

Assays:
[1] = qHTS assay to identify small molecule antagonists of the sonic hedgehog signaling (Shh) pathway (AID 1259369); also: nearly all actives have a fitted effect of over 45% in size; also: potency is read from the fitted curve at half-maximal effect
How it was run: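 Luminescence readout: firefly Luc under Gli1 response element in 3T3Gli1-Luc cells (NIH/3T3 clone). Antagonist mode, stimulation by conditioned medium; compound exposure 24hr at 37 C, 5% CO2.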

[2] = qHTS assay to identify small molecule agonists of the androgen receptor (AR) signaling pathway in the presence of an antagonist - cell viability counter screen (AID 1259379; active = well fitted curve in the direction sought with a large enough effect in the repeat runs; an effect the other way counts as inactive or inconclusive; also: nearly all actives have a fitted effect of over 25% in size; also: potency is read from the fitted curve at half-maximal effect;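 as to activity change, negative = cytotoxicity: MDA-kb2 human breast cancer cells carrying an MMTV luciferase reporter; series mostly up to about 92 µM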)
How it was run: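 Viability counter screen: CellTiter-Fluor fluorescence, measured in the same wells as the luciferase read-out. MDA-kb2 cells, 3,000/well, with nilutamide at 3.0uM final and compounds at 15 concentrations, 16 hr at 37C, 0% CO2.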

[3] = qHTS assay to identify small molecule agonists of the estrogen receptor beta (ER-beta) signaling pathway - cell viability counter screen (AID 1259380; active = well fitted curve in the direction sought with a large enough effect in the repeat runs; an effect the other way counts as inactive or inconclusive; also: nearly all actives have a fitted effect of over 30% in size; also: potency is read from the fitted curve at half-maximal effect)
How it was run: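 Luminescence read-out (CellTiter-Glo, 30 min, room temp) taken in the same wells as the beta-lactamase reporter assay; ER-beta-UAS-bla HEK293T cells exposed to DMSO-dissolved compounds for 16 hr at 37C in 2% charcoal-stripped FBS medium.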

[4] = qHTS assay to identify small molecule antagonists of the estrogen receptor beta (ER-beta) signaling pathway - cell viability counter screen (AID 1259382; active = well fitted curve in the direction sought with a large enough effect in the repeat runs; an effect the other way counts as inactive or inconclusive; also: nearly all actives have a fitted effect of over 55% in size; also: potency is read from the fitted curve at half-maximal effect; as to activity change, negative = cytotoxicity: series mostly up to about 92 µM)
How it was run: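 Luminescent ATP read-out (CellTiter-Glo, 30 min, RT) taken in the same wells as the bla reporter assay. HEK293T ER-beta-UAS-bla cells in 2% charcoal-stripped FBS were exposed to compounds with 1nM E2 for 16 hr at 37C.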

[5] = target: Estrogen receptor (Homo sapiens) (UniProt P03372); experiment: qHTS assay to identify small molecule agonists of the estrogen receptor alpha (ER-alpha) signaling pathway in the presence of an antagonist (AID 1259383); also: top concentration of the series differs between compounds; nearly all actives have a fitted effect of over 15% in size
Chain of Estrogen receptor (Homo sapiens) (P03372 whole entry, looked up): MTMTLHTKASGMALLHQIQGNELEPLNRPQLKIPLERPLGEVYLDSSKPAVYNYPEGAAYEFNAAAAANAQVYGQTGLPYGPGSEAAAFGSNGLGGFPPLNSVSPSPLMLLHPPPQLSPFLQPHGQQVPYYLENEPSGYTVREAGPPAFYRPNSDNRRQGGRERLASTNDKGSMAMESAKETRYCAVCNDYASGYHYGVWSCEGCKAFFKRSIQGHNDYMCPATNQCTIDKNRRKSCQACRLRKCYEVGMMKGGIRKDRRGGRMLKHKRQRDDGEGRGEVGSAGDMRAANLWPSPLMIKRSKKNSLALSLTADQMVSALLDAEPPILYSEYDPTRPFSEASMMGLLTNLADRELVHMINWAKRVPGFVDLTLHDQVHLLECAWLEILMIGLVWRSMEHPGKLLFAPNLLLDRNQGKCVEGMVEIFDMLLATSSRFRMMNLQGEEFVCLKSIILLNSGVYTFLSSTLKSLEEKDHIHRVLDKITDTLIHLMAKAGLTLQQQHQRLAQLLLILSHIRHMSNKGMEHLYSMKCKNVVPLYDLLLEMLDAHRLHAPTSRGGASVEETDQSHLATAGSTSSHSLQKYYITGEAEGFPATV
How it was run: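 Luciferase luminescence (ONE-Glo, 30min at room temperature) measured in VM7Luc4E2 cells after 22hr compound exposure at 15 concentrations, with 10.0nM ICI-182,780 final present; cells express endogenous ER-alpha and carry four EREs upstream of luciferase.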

[6] = qHTS assay to identify small molecule agonists or antagonists of the thyroid stimulating hormone receptor (TSHR) signaling pathway - wild type cell line counter screen (AID 1259384)
How it was run: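 Wild-type HEK293 cells were plated 18 h at 37 C/5% CO2, pin-dosed with compound plus Ro20-1724 medium, held 30 min at room temperature, then given cAMP-d2 and anti-cAMP-cryptate; fluorescence was read after 1 h. Fifteen concentrations, triplicate.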

[7] = target: Thyrotropin receptor (Homo sapiens) (UniProt P16473); experiment: qHTS assay to identify small molecule antagonists of the thyroid stimulating hormone receptor (TSHR) signaling pathway (AID 1259385); also: nearly all actives have a fitted effect of over 20% in size; also: potency is read from the fitted curve at half-maximal effect
Chain of Thyrotropin receptor (Homo sapiens) (P16473 whole entry, looked up): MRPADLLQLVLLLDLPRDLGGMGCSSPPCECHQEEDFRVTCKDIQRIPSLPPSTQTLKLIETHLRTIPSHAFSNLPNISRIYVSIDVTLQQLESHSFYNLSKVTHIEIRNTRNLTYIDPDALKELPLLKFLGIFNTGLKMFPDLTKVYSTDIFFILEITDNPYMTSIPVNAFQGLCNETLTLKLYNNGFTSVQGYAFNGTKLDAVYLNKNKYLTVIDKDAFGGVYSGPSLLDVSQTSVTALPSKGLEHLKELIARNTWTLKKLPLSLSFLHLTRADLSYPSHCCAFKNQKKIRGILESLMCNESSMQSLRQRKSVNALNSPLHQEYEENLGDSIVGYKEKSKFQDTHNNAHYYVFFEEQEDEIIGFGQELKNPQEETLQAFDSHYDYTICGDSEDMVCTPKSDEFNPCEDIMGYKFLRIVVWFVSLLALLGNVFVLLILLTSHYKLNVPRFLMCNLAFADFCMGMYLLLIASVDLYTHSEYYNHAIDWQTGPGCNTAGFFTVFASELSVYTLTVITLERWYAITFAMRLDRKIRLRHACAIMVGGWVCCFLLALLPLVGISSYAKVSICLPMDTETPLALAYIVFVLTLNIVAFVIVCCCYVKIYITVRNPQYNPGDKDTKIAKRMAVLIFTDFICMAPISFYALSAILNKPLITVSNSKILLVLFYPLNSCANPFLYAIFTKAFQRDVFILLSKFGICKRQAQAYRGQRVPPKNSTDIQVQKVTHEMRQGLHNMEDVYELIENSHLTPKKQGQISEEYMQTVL
How it was run: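 TSHR-HEK293 cells were plated and held 18 h at 37C/5% CO2, then given compound plus Ro20-1724 and stimulated with TSH at 1.5 ng/mL final. After 30 min at room temperature, cAMP was detected with cAMP-d2/anti-cAMP-cryptate (1 h) by fluorescence.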

[8] = target: Progesterone receptor (Homo sapiens) (UniProt P06401); experiment: qHTS assay to identify small molecule agonists of the progesterone receptor (PR) signaling pathway (AID 1346784); also: nearly all actives have a fitted effect of over 30% in size
Chain of Progesterone receptor (Homo sapiens) (P06401 whole entry, looked up): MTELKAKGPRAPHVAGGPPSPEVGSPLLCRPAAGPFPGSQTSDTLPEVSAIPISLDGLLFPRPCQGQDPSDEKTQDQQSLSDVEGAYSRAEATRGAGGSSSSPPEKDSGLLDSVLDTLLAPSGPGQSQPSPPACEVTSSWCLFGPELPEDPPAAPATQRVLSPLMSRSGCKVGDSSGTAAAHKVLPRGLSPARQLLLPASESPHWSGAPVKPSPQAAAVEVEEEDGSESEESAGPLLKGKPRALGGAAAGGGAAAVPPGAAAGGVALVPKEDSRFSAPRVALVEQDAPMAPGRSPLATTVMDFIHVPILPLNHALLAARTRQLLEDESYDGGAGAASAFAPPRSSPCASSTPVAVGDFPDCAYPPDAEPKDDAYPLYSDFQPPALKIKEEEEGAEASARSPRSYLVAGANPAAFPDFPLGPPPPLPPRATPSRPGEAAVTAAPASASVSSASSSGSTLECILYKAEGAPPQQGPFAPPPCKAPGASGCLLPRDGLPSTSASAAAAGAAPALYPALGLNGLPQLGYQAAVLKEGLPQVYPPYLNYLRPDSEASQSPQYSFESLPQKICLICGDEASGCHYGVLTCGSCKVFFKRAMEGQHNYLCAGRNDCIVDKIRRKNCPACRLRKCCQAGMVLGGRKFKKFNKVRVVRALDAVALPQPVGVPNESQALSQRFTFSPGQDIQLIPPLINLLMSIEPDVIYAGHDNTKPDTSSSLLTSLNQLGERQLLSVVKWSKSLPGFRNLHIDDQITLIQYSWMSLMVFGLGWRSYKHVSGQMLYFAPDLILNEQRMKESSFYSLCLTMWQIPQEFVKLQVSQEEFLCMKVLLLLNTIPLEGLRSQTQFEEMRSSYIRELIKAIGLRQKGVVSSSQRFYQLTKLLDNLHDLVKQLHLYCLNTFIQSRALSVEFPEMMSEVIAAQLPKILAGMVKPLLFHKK
How it was run: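 Fluorescence from LiveBLAzer B/G FRET substrate cleavage (2 hr, RT) reported PR activation in PR-UAS-bla HEK 293T cells treated 16 hr at 37C/5% CO2 with compounds; medium contained 2% charcoal-stripped FBS.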

[9] = target: Progesterone receptor (Homo sapiens) (UniProt P06401); experiment: qHTS assay to identify small molecule antagonists of the progesterone receptor (PR) signaling pathway (AID 1346795; active = well fitted inhibition curve with a large enough effect in the signal ratio in the repeat runs, not every such curve was filed as active; the % refers to the signal ratio; also: potency is read from the fitted curve at half-maximal effect)
How it was run: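 Fluorescence intensity measured 2 hr after adding beta-lactamase FRET substrate to PR-UAS-bla HEK293T cells that had been co-treated 16 hr with compound and 1 nM R5020 (final concentration) in 2% charcoal-stripped FBS.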

[10] = qHTS assay to identify small molecule antagonists of the progesterone receptor (PR) signaling pathway - cell viability counter screen (AID 1346798; active = well fitted curve in the direction sought with a large enough effect in the repeat runs; an effect the other way counts as inactive or inconclusive; also: nearly all actives have a fitted effect of over 50% in size; also: potency is read from the fitted curve at half-maximal effect; as to activity change, negative = cytotoxicity: series mostly up to about 92 µM)
How it was run: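 CellTiter-Glo luminescence; PR-UAS-bla HEK293T, 3,000 cells/well; compound + R5020, 16 hr, 37C/5% CO2; 30 min RT before read.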

[11] = qHTS assay to identify small molecule agonists of the progesterone receptor (PR) signaling pathway - cell viability counter screen (AID 1346799); also: nearly all actives have a fitted effect of over 45% in size; also: potency is read from the fitted curve at half-maximal effect
How it was run: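 In parallel with the beta-lactamase readout, cytotoxicity toward PR-UAS-bla HEK293T cells was measured by CellTiter-Glo luminescence following 16 hr compound incubation in 2% charcoal-stripped FBS medium.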

[12] = qHTS assay to identify small molecule antagonists of the TGF-beta/Smad signaling pathway - cell viability counter screen (AID 1346824; active = well fitted curve in the direction sought with a large enough effect in the repeat runs; an effect the other way counts as inactive or inconclusive; also: nearly all actives have a fitted effect of over 50% in size)
How it was run: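 SBE-bla HEK 293T cells were plated overnight at 37 C, then given compounds in DMSO plus TGF-beta1 (added as 0.25 ng/mL solution) for 5 hr. After the bla read, CellTiter-Glo was added to the same wells and luminescence read after 30 min at room temperature.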

[13] = qHTS assay to identify small molecule agonists of the TGF-beta/Smad signaling pathway - cell viability counter screen (AID 1346829; active = well fitted curve in the direction sought with a large enough effect in the repeat runs; an effect the other way counts as inactive or inconclusive; also: top concentration of the series differs between compounds; nearly all actives have a fitted effect of over 45% in size)
How it was run: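 Compound-treated SBE-bla HEK 293T cells (5 hr, 37 C) were assessed for viability with CellTiter-Glo in parallel with the reporter read.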

[14] = qHTS assay to identify small molecule agonists of the TGF-beta/Smad signaling pathway (AID 1346859; active = well fitted activation curve with a large enough effect in the signal ratio in the repeat runs, not every such curve was filed as active; the % refers to the signal ratio; also: series mostly up to about 77 µM)
How it was run: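 After overnight seeding, SBE-bla HEK 293T cells are dosed with compounds in DMSO and kept 5 hr at 37 C, 5% CO2. LiveBLAzer-type FRET substrate is then applied for 2 hr at room temperature.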

[15] = target: Thyrotropin-releasing hormone receptor (Homo sapiens) (UniProt P34981); experiment: qHTS assay to identify small molecule antagonists of the thyrotropin-releasing hormone receptor (TRHR) signaling pathway (AID 1346877; active = well fitted inhibition curve with a large enough effect in the repeat runs, not every such curve was filed as active; also: series mostly up to about 51 µM)
Chain of Thyrotropin-releasing hormone receptor (Homo sapiens) (P34981 whole entry, looked up): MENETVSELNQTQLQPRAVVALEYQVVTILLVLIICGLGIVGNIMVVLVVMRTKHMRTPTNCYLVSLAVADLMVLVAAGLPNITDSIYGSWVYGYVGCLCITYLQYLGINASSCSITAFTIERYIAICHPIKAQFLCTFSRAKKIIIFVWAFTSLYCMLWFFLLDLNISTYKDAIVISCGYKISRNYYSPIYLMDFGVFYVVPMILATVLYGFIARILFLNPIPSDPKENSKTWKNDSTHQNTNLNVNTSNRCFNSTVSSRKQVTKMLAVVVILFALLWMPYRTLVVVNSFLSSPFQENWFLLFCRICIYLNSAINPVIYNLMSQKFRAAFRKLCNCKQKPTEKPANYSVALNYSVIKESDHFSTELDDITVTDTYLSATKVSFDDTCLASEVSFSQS
How it was run: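 HEK293/TRHR cells, 18 h, 37 °C; Ca2+ dye 2 h; cpd 5 min RT; TRH 1 nM final; fluorescence read 3 min, 1 s intervals; 15 concs, triplicate.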

[16] = target: Thyrotropin-releasing hormone receptor (Homo sapiens) (UniProt P34981); experiment: qHTS assay to identify small molecule agonists of the thyrotropin-releasing hormone receptor (TRHR) signaling pathway (AID 1346891);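 also: HEK293 cells expressing TRHR with calcium dye readout; series mostly up to about 58 µM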
How it was run: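 Compounds were tested as agonists at 15 concentrations, in triplicate, on TRHR-Hek293 cells; calcium-sensitive dye fluorescence was recorded for 3 min following addition.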

[17] = target: Estrogen receptor beta (Homo sapiens) (UniProt Q92731); experiment: qHTS assay to identify small molecule antagonists of the estrogen receptor beta (ER-beta) signaling pathway (AID 1259378; active = well fitted inhibition curve with a large enough effect in the signal ratio in the repeat runs, not every such curve was filed as active; the % refers to the signal ratio; also: potency is read from the fitted curve at half-maximal effect)
Chain of Estrogen receptor beta (Homo sapiens) (Q92731 whole entry, looked up): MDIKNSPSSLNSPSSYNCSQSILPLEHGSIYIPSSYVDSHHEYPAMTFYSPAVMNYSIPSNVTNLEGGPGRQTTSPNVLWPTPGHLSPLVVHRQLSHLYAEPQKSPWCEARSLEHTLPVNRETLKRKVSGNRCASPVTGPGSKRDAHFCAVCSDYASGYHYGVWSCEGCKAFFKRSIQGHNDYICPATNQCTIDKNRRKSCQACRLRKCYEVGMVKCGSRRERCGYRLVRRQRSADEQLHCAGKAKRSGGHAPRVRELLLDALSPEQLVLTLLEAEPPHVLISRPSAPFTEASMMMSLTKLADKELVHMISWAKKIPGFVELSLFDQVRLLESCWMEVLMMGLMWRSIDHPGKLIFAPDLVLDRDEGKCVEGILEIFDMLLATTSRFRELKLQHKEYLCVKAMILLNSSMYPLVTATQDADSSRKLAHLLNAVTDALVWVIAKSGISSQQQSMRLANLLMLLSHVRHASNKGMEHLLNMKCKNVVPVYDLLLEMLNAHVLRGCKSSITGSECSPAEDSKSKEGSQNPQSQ
How it was run: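 ER-beta-UAS-bla HEK293T (GripTite) cells in 2% charcoal-stripped FBS medium were preincubated 6 hr at 37C, dosed with compound, then stimulated with 1 nM E2 (final) for 16 hr; beta-lactamase reporter read by B/G FRET fluorescence after 2 hr substrate loading.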

[18] = qHTS assay to identify small molecule agonists of the estrogen receptor alpha (ER-alpha) signaling pathway in the presence of an antagonist - cell viability counter screen (AID 1259386; active = well fitted curve in the direction sought with a large enough effect in the repeat runs; an effect the other way counts as inactive or inconclusive;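 also: series mostly up to about 92 µM; cells exposed to compounds for 22 h at 37 °C before the viability read; nearly all actives have a fitted effect of over 30% in size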)
How it was run: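 Read-out: CellTiter-Fluor fluorescence after 1hr reagent incubation, measured in the same wells as the luciferase readout. VM7Luc4E2 cells were exposed to 15 compound concentrations with 10.0nM ICI-182,780 for 22hr at 37C.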

[19] = target: Androgen receptor (Homo sapiens) (UniProt P10275); experiment: qHTS assay to identify small molecule agonists of the androgen receptor (AR) signaling pathway in the presence of an antagonist (AID 1259381); also: nearly all actives have a fitted effect of over 15% in size
Chain of Androgen receptor (Homo sapiens) (P10275 whole entry, looked up): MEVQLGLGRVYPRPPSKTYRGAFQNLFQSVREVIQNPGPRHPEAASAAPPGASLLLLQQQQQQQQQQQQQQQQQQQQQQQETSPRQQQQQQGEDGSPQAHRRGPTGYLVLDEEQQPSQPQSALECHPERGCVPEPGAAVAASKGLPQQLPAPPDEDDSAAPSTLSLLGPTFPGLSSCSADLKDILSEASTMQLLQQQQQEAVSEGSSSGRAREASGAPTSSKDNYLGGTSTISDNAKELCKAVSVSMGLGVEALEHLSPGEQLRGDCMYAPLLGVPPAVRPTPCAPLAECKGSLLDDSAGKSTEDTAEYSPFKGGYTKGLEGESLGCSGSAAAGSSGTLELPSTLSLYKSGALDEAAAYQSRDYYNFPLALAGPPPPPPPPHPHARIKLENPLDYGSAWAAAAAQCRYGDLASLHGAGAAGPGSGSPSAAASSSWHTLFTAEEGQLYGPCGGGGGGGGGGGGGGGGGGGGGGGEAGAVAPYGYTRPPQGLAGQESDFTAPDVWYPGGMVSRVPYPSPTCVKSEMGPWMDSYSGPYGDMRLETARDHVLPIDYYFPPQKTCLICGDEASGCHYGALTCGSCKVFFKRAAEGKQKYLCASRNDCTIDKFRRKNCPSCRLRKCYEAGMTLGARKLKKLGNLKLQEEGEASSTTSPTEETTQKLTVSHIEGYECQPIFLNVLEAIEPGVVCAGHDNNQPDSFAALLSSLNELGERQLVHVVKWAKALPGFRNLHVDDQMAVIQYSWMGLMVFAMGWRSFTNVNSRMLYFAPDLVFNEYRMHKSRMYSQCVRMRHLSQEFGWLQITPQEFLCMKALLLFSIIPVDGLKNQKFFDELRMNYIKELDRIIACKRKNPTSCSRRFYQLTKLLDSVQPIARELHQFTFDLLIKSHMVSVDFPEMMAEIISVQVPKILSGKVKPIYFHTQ
How it was run: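 Luciferase read-out (ONE-Glo, 30min room temperature) in MDA-kb2 MMTV-reporter cells; agonist mode run in presence of AR antagonist nilutamide, 3.0uM final. Compounds tested as 15-point series, 16hr exposure at 37C, 0% CO2.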

SMILES: C[C@H]1NCc2cc(-c3ccc4c(=O)c(C(=O)O)cn(C5CC5)c4c3OC(F)F)ccc21
- activity change, negative = inhibition [1]: 4.27% [at 19 µM]
- activity change, negative = cytotoxicity [2]: -2.32% [at 19 µM]
- activity change, negative = cytotoxicity [3]: -4.82% [at 19 µM]
- activity change, negative = cytotoxicity [4]: 2.92% [at 19 µM]
- activation [5]: -0.399% [at 19 µM]
- cAMP activity change [6]: -2.09% [at 18.9 µM]
- activity change, negative = inhibition [7]: 6.84% [at 19 µM]
- activation [8]: -1.22% [at 19 µM]
- activity change, negative = inhibition [9]: 2.98% [at 18.9 µM]
- activity change, negative = cytotoxicity [10]: -2.19% [at 18.9 µM]
- activity change, negative = cytotoxicity [11]: -10.9% [at 19 µM]
- viability change, negative = cytotoxic [12]: -2.18% [at 15.8 µM]
- activity change, negative = cytotoxicity [13]: 0.347% [at 15.8 µM]
- activation [14]: -4.87% [at 15.8 µM]
- activity, negative = inhibition [15]: 5.68% [at 10.5 µM]
- activation [16]: 0.004% [at 11.8 µM]

SMILES: CN1CCC[C@@H]1CCO[C@](C)(c1ccccc1)c1ccc(Cl)cc1
- Potency [1]: 26.6 µM (active)
- Potency [17]: 18.8 µM (active)
- Potency [2]: 29.8 µM (active)
- Potency [3]: 23.7 µM (active)
- Potency [4]: 21.1 µM (active)
- outcome [6]: inactive
- Potency [7]: 29.8 µM (active)
- Potency [18]: inactive
- Potency [8]: inactive
- Potency [10]: 21.1 µM (active)
- Potency [11]: 8.41 µM (active)
- Potency [12]: inactive
- Potency [13]: inactive
- Potency [14]: inactive
- Potency [15]: inactive
- outcome [16]: inactive

SMILES: Cc1ccc(C)cc1
- Potency [1]: inactive
- Potency [2]: inactive
- Potency [3]: inactive
- outcome [19]: inactive
- Potency [4]: inactive
- Potency [5]: inactive
- Potency [18]: inactive
- Potency [8]: inactive
- Potency [9]: inactive
- Potency [10]: inactive
- Potency [12]: inactive
- Potency [13]: inactive
- Potency [14]: inactive
- Potency [15]: inactive
- outcome [16]: inactive

SMILES: CC[C@H](C)COC(=O)/C=C/c1ccc(N=Cc2ccc(OC)cc2)cc1
- Potency [1]: inactive
- Potency [17]: 54.4 µM (active)
- Potency [3]: 6.1 µM (active)
- Potency [5]: inactive
- outcome [6]: inactive
- Potency [8]: inactive
- Potency [9]: 30.6 µM (active)
- Potency [10]: inactive
- Potency [12]: inactive
- Potency [14]: inactive

SMILES: COc1ccc2cc1Oc1ccc(cc1)C[C@H]1c3c(cc4c(c3Oc3cc5c(cc3OC)CCN(C)[C@@H]5C2)OCO4)CCN1C
- Potency [1]: 3.76 µM (active)
- Potency [2]: 26.6 µM (active)
- Potency [3]: 26.6 µM (active)
- outcome [19]: inactive
- Potency [4]: inactive
- Potency [5]: inactive
- outcome [6]: inactive
- Potency [7]: 23.7 µM (active)
- Potency [8]: inactive
- Potency [9]: inactive
- Potency [13]: inactive
- Potency [15]: inactive
- outcome [16]: inactive

SMILES: OC[C@H]1O[C@H](O[C@H]2O[C@H](CO)[C@@H](O)[C@H](O)[C@H]2O)[C@H](O)[C@@H](O)[C@@H]1O
- Potency [1]: inactive
- Potency [2]: inactive
- Potency [3]: inactive
- outcome [19]: inactive
- Potency [4]: inactive
- outcome [6]: inactive
- Potency [7]: inactive
- Potency [18]: inactive
- Potency [8]: inactive
- Potency [9]: inactive
- Potency [10]: inactive
- Potency [11]: inactive
- Potency [12]: inactive
- Potency [13]: inactive
- Potency [14]: inactive
- Potency [15]: inactive
- outcome [16]: inactive
